From PubChem
Most compounds without a hit are left out; they make up all but 4.4% or so of the library.
D1 PAM: human D1 dopamine receptor positive modulation. hit rate 0.036% among 360,000. P21728. potentiation, % at 10 µM. HEK293 TREx D1 cells, calcium flux, dopamine EC20 potentiation; in the data active = potentiation above about 30%
TRHR enhancer: allosterically enhances the human TRH receptor. AID 493056. P34981. TRHR cells, fluo-8 calcium fluorescence, EC20 TRH enhancement. enhancement, % at 2 µM. hit rate 0.66% among 360,000; in the data active = enhancement above about 30%
Target sequence (P34981 whole entry, looked up): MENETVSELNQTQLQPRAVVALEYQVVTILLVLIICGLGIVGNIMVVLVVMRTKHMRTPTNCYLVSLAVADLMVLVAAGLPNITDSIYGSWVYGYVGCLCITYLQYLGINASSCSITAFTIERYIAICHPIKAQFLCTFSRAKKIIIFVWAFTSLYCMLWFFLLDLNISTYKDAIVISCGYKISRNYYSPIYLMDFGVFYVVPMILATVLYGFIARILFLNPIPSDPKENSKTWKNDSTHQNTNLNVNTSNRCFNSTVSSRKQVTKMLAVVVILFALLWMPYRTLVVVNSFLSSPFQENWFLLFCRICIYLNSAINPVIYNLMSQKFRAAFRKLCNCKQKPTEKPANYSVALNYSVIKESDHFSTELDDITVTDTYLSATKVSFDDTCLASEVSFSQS
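Enhancer read-out: after compound pinning and an initial kinetic agonist-mode read, an EC20 of TRH (10 nM final) was injected and fluo-8 calcium signal (Ex 480/Em 530) followed at 1 s/cycle for 100 cycles in TRHR-expressing cells.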
USP1 inh: USP1/UAF1 (human) deubiquitinase inhibition | O94782 | recombinant USP1/UAF1, Ub-Rhodamine cleavage fluorescence | Potency, µM (top dose mostly 57.1 µM), hits mostly inhibitors | hit rate 0.23% among 390,000 | AID 743255; active = well fitted inhibition curve with a large enough effect; inconclusive = small, poorly fitted or top-dose-only effect; inactive = no such curve, though single readings can be large or run the other way; note: nearly all actives have a fitted effect of over 60% in size
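1 nM enzyme complex + cpd, 15 min RT; start with Ub-Rho 150nM final; kinetic fluorescence ex 480/em 540, 6 reads q60 s. Buffer 50mM HEPES pH 7.8, 0.5mM EDTA, 0.1 mg/ml BSA, 1mM TCEP, 0.01% Tween-20.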
D1 antagonist: blocks dopamine activation of the human D1 receptor; HEK293 TREx D1 cells, calcium flux, dopamine EC80; active compounds read low; P21728; hit rate 3.2% among 360,000; activity change, negative = inhibition, % at 10 µM; in the data active = activity change below about -30%
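Tetracycline-induced HEK293 Trex D1 cells, force-coupled to calcium, dye-loaded; compounds added and read 180 s, then EC80 dopamine added and calcium flux tracked kinetically another 180 s.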
TRHR ag: TRH receptor (human) agonism | activation, % at 2 µM | TRHR cells, calcium flux fluo-8, FDSS agonist mode | P34981 | hit rate 0.18% among 360,000
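Fluo-8-loaded TRHR cells; 10 s baseline, compound added, kinetic Ca2+ fluorescence read 1/s, agonist mode.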
D1 ag: agonists of human D1 dopamine receptor; P21728; hit rate 1% among 360,000; HEK293 T-REx D1 cells, calcium flux, agonist mode; activation, % at 2 µM; AID 504660
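Inducible HEK293 T-REx D1 cells, force-coupled to calcium signalling, were plated at 4000 cells/well with tetracycline and held overnight at 30 C. After no-wash calcium dye loading, compound-evoked calcium rise over 180 s flagged agonists.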
Hits are given with their value; - = inactive; ? = inconclusive; . = no result given. Cut-off read from the data, not from the text of the source, unless noted: active = activation above about 30%; inactive = the rest.

SMILES	D1 PAM	TRHR enhancer	USP1 inh	D1 antagonist	TRHR ag	D1 ag
COc1cc(/C=N/N2C(=O)CSC2=S)cc(Br)c1O	-	-	?	-	-	44
CC(CN1CCN(c2ccccc2)CC1)c1ccccc1 (centres undefined)	-	-	-	-59	-	-
CCOc1ccc(OCC)c(NC(=O)c2ccc(-c3ccccc3)s2)c1	-	-	-	-85	-	-
COc1ccc(CNC(=O)CCCCCn2c(=O)[nH]c3ccccc3c2=O)cc1	-	-	-	-	-	-
O=C(c1ccc2c(c1)N(Cc1ccc(F)cc1)C(=O)c1ccccc1S2(=O)=O)N1CCCCC1	-	-	?	-	-	-
O=C(Nc1ccc(Br)cc1)c1cc([N+](=O)[O-])cc([N+](=O)[O-])c1	-	-	-	-36.6	-	-
COC(=O)c1c(SC)nc2ccccc2c1OCc1cccc(C)c1	-	-	-	-	-	-
FC(F)(F)c1cccc(NC(=S)N2CCN(c3ccccn3)CC2)c1	-	-	-	-30	-	-
COc1ccc(CNC(=O)Cc2csc(NC(=O)Nc3ccccc3OC)n2)cc1	-	-	-	-35	-	-
Cc1ccc(N(CC(C)C)S(=O)(=O)c2nnc(NC(=O)c3cccs3)s2)cc1	-	-	-	-	-	-
COc1ccc(-n2nc(C(=O)N(C)c3cc(Cl)ccc3OC)c3c4ccccc4n(C)c3c2=O)cc1	-	-	?	-	-	-
Oc1ccccc1C1SC(c2ccccc2O)SC(c2ccccc2O)S1 (centres undefined)	.	.	-	.	.	.
CC(=O)N1CCN(C(=S)NC(=O)c2ccc(S(=O)(=O)N3CCOCC3)cc2)CC1	-	-	-	-31	-	-
CCOc1ccc(N2CC(NC(=O)c3ccc(Cl)cc3)CC2=O)cc1 (centres undefined)	-	-	-	.	-	-
CC1CCN(CCOCCOc2ccc(Cl)cc2Br)CC1	-	-	-	-	-	-
CC1CN(C(=O)COc2ccc3ccccc3c2Br)CC(C)O1 (centres undefined)	-	-	-	-	-	-
COc1ccccc1NC(=O)CSC1=Nc2ccccc2N=C(c2ccc(F)cc2)C1	-	-	?	-	-	-
O=C(Nc1ccc2c(c1)OCO2)Nc1cnccn1	-	-	-	-	-	-
CCC(C)(C)NC(=O)C(c1cccs1)N(CC1CCCO1)C(=O)Cn1nnc2ccccc21 (centres undefined)	-	38	-	-	-	-
CN(CC(=O)Nc1ccccc1Br)c1ncnc2sccc12	-	-	-	-35	-	-
COc1ccc(OC)c(/C=C2\SC(=S)N(Cc3cccnc3)C2=O)c1	-	-	-	-	-	48
O=C(Cc1ccccc1)Nc1ccc(N2CCCC2)cc1	-	-	-	-	-	-
CCc1ccc(NC(=O)Cn2cnc3sc(C)c(S(=O)(=O)N4CCN(c5ccccc5OC)CC4)c3c2=O)cc1	-	-	-	-	-	-
CCOc1ccc(C2NC(=O)c3ccccc3O2)cc1OCC (centres undefined)	-	-	-	-	-	-
CC(/C=C/c1ccccc1)=N\NC(=O)c1cc(C)nc2ccccc12	-	-	-	-36	-	-
Cc1cc(Cl)ccc1OC(C)C(=O)NCCCn1ccnc1 (centres undefined)	-	-	-	-35	-	-
COc1ccc(N(C(=O)CNC(=O)c2cccs2)C(C(=O)NCC2CCCO2)c2ccccc2)cc1OC (centres undefined)	-	-	-	-55	-	-
